Mtb BioA inh = BioA (M. tuberculosis) enzyme inhibition. purified M. tuberculosis BioA enzyme, plate reader. inhibition, % at 9.99 µM. hit rate 0.096% among 360,000. AID 602481; in the data active = inhibition above about 40%; inconclusive = no clear call, values can overlap the other calls
PfHsp40 yeast = restores yeast growth despite PfHsp40 toxicity. S. cerevisiae expressing PfHsp40, growth rescue, ATP luminescence. growth rescue, % at 12.5 µM. hit rate 0.68% among 340,000; in the data active = growth rescue above about 28%, passing the limit was not always enough; inconclusive = no clear call, values can overlap the other calls;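 also: yeast W303a lacking pdr1 and pdr3 grown in galactose medium; growth measured after three days at 30 °C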
Y pestis TopoI = inhibitors of Yersinia pestis topoisomerase I; Y. pestis Topo-I cleavage product accumulation, plate reader; activity, % at 10 µM; hit rate 0.064% among 360,000; in the data active = activity above about 50%, passing the limit was not always enough; inconclusive = no clear call, values can overlap the other calls
PrP 5UTR inh = inhibition of PrP 5' UTR reporter expression; inhibition, % (no concentration beside the values); hit rate 0.35% among 340,000; cell-based PrP 5' UTR mRNA reporter, plate reader; in the data active = inhibition above about 52%; also: 0 = median of the neutral control wells
FadD28 FP inh = M. tuberculosis FadD28 bisubstrate binding inhibition. FadD28 bisubstrate probe binding, fluorescence polarization. inhibition, % at 12.5 µM. hit rate 0.22% among 360,000; in the data active = inhibition above about 8.5%, passing the limit was not always enough; inconclusive = no clear call, values can overlap the other calls
* marks the source's active call; other numbers are inactive results; ? = inconclusive; nt = no result given. This is a sample that favours compounds with a hit; in the whole collection about 1.1% have one here.

SMILES | Mtb BioA inh | PfHsp40 yeast | Y pestis TopoI | PrP 5UTR inh | FadD28 FP inh
NC(=S)N/N=C/c1coc2ccc(Br)cc2c1=O | 1 | 38* | 1 | -15 | -1
O=C(C[C@H]1CC[C@H]2[C@@H](COC[C@H](O)CN2C(=O)c2ccccc2F)O1)NCc1ccc(Cl)c(Cl)c1 | -1 | nt | nt | nt | nt
Oc1ccccc1-c1cc(-c2cccc(F)c2)n[nH]1 | -1 | 193* | -2 | -79 | -11
Oc1c(Cl)cc(Cl)c2c1NCCC2 | 1 | 87* | -13 | -15 | 2
O=c1cc(-c2ccccc2)oc2cc(O)c(O)c(O)c12 | 0 | 141* | -5 | -55 | 6
Cc1noc(C)c1S(=O)(=O)Nc1ccc2c(c1)C(=O)N([C@@H](C)CO)C[C@@H](C)[C@H](CN(C)C(=O)c1ccncc1)OCCCC[C@@H](C)O2 | -1 | nt | nt | nt | nt
O=C(c1cccc(F)c1)N1CCC(N2CCCCCC2)CC1 | -1 | 0 | 5 | -22 | 1
CCCNC(=O)N(C)C[C@@H]1Oc2ncc(-c3ccc(C(=O)N(C)C)cc3)cc2C(=O)N([C@H](C)CO)C[C@@H]1C | -4 | nt | nt | nt | nt
CCCCN(CCCC)c1ncnc2nc[nH]c12 | nt | 138* | 13 | 10 | -3
COc1ccc(CN(C)C(=O)C2CCN(S(=O)(=O)c3cccs3)CC2)cc1F | 3 | 69* | 11 | -11 | -3
COC(=O)COc1ccc(-c2ccc(F)cc2)cc1C=O | nt | 63* | -4 | -24 | -4
Cc1nc(-c2cccc(NC(=O)COc3ccc(Cl)cc3)c2)cs1 | -1 | 56* | 21 | -8 | -5
C/C(=N\NC(=S)NCCc1ccccc1)c1ccc(C)cc1 | -1 | 30* | 1 | -21 | -2
Cc1c(Cl)cccc1NC(=S)NCCC(c1ccccc1)c1ccccc1 | -1 | 54* | 18 | -10 | -6
Nc1c(C(=O)NCC2CCCO2)sc2nc3c(c(-c4ccco4)c12)CC/C3=C\c1ccco1 (configuration not stated) | -1 | 0 | 2 | -3 | 14*
COc1ccc(C)cc1NS(=O)(=O)c1ccc(-c2cnc(C3CC3)o2)cc1 | 1 | 1 | 26 | 76* | -2
CC1CCCCC1Nc1nc2ccc(Cl)cc2n2cnnc12 (configuration not stated) | -1 | 27* | 3 | 1 | -4
CO[C@@H]1CN(C)C(=O)c2ccc(NC(=O)c3ccccc3)cc2OC[C@H](C)N(C(=O)CN(C)C)C[C@@H]1C | -3 | nt | nt | nt | nt
COCCCNc1oc(-c2ccccc2F)nc1C#N | -1 | 34* | 10 | -29 | -3
Cc1noc(C)c1NC(=O)NCC[C@@H]1CC[C@@H](NC(=O)Cc2cccnc2)[C@@H](CO)O1 | 6 | nt | nt | nt | nt
COc1ccccc1NC(=S)NN=C(C)c1ccccn1 | nt | 180* | -9 | 10 | -3
Cc1ccc(-c2ccc3c(c2)O[C@@H](CN(C)Cc2cncnc2)[C@H](C)CN([C@@H](C)CO)S3(=O)=O)cc1 | 8 | nt | nt | nt | nt
COc1ccc(S(=O)(=O)Nc2ccc3c(c2)C(=O)N([C@H](C)CO)C[C@@H](C)[C@@H](CN(C)Cc2ccc(C(=O)O)cc2)O3)cc1 | -3 | nt | nt | nt | nt
C[C@H]1CCCCO[C@H](CN(C)C(=O)Cc2ccccc2)[C@@H](C)CN([C@@H](C)CO)C(=O)c2cc(NC(=O)NC3CCCCC3)ccc2O1 | -3 | nt | nt | nt | nt
CSc1nsc2nc(=O)c(/C=C3\C=Nc4ccccc43)c(N)n12 | -1 | 3 | -8 | -17 | 14*
SMILES | Mtb BioA inh | PfHsp40 yeast | Y pestis TopoI | PrP 5UTR inh | FadD28 FP inh
Cc1ccccc1-c1cc(-c2ccccc2O)on1 | 3 | 32* | -10 | nt | -1
O=C(CSc1ccc(-c2ccccn2)nn1)c1ccccc1 | nt | 401* | 13 | -42 | -4
COc1ccc(S(=O)(=O)Nc2cccc3c2O[C@@H](CN(C)C(=O)NC(C)C)[C@@H](C)CN([C@H](C)CO)C3=O)cc1 | 1 | nt | nt | nt | nt
CC(C)C#Cc1cnc2c(c1)C(=O)N([C@@H](C)CO)C[C@H](C)[C@H](CN(C)C(=O)c1ccc3c(c1)OCO3)O2 | 2 | nt | nt | nt | nt
O=C(C[C@@H]1CC[C@@H]2[C@H](COC[C@H](O)CN2S(=O)(=O)c2ccc(Oc3ccccc3)cc2)O1)Nc1ccccc1 | 1 | nt | nt | nt | nt
O=C(O)CC(C(=O)O)N1C(=O)/C(=C/C=C/c2ccco2)SC1=S (configuration not stated) | -1 | 14 | -14 | -7 | ?
Cc1cc(/C=N/NC(=O)c2ccncc2)c(C)n1-c1ccccc1 | nt | 1 | -5 | -24 | -2
O=C(Nc1ccc(N2CCOCC2)cc1)c1cnccn1 | 4 | 1 | 3 | 44 | -1
N#CC1(NC(=O)COC(=O)C2=COCCO2)CCCCC1 | 2 | 0 | 5 | -21 | 18*
Cc1cccc(CCNC(=O)CN(C)S(=O)(=O)c2cnc[nH]2)c1 | 1 | 70* | 0 | -4 | -1
CN1C(=O)c2cc(NC(=O)c3ccc(F)c(F)c3)ccc2OC[C@H]2O[C@@H](CC(=O)N3CCOCC3)CC[C@H]21 | 18 | nt | nt | nt | nt
CCc1cn(C2CC(O)C(CO)O2)c(=O)[nH]c1=O (configuration not stated) | -1 | -1 | 3 | -11 | -4
CCC(=O)N[C@@H]1C=C[C@@H](CC(=O)NCc2ccccc2OC)O[C@@H]1CO | 0 | nt | nt | nt | nt
O=c1c2ccccc2nc(-c2ccccc2)n1-c1ccccc1O | 4 | 0 | -19 | -22 | -5
CN(C)Cc1cc(C(C)(C)C)cc(N2CCOCC2)c1O | 1 | 0 | 4 | -6 | nt
Cc1cccc(NC(=O)CN2C(=O)N/C(=C/c3cc(C)n(-c4cccnc4)c3C)C2=O)c1 | nt | 0 | -9 | -20 | 28*
C[C@@H]1CN([C@@H](C)CO)C(=O)c2cc(NC(=O)Nc3ccccc3)ccc2O[C@H]1CN(C)Cc1ccc(-c2ccccc2)cc1 | -4 | nt | nt | nt | nt
C(=N\NC1=Nc2cccc3cccc1c23)/c1ccccn1 | nt | 327* | 9 | -100 | -2
O=[N+]([O-])c1cc(Cc2ccccc2)cc(C=Nc2ccc(N3CCOCC3)cc2)c1O | nt | 274* | -3 | -15 | 0
C[n+]1c(-c2ccccc2)cc2c(=Cc3ccccc3)c3ccccc3n21 | nt | 170* | -14 | -14 | -6
Cc1noc(C)c1NC(=O)Nc1ccc2c(c1)C(=O)N([C@@H](C)CO)C[C@@H](C)[C@@H](CN(C)C(=O)Nc1ccc(F)cc1)O2 | 6 | nt | nt | nt | nt
Cc1noc(C)c1S(=O)(=O)N(C)C[C@@H]1OCCCC[C@H](C)Oc2ccc(NS(=O)(=O)c3cccs3)cc2C(=O)N([C@H](C)CO)C[C@@H]1C | 2 | nt | nt | nt | nt
O=C(Nc1cccc(Cl)c1)N[C@H]1CC[C@@H](CCNC(=O)C2CC2)O[C@@H]1CO | -3 | nt | nt | nt | nt
CC1CN(C(=O)CCc2ccccc2)C(C)CN1C(=O)CCc1ccccc1 (configuration not stated) | 2 | 45* | 15 | -28 | -4
C/C=C/c1cnc2c(c1)C(=O)N([C@H](C)CO)C[C@@H](C)[C@@H](CN(C)C(=O)NC1CCCCC1)O2 | -2 | nt | nt | nt | nt
CC(=O)Nc1ccc(-c2csc(N/N=C(/C)c3ccccc3)n2)cc1 | nt | 90* | 3 | -26 | 3
Cc1ccc[n+](CC(=O)c2ccc(-c3ccccc3)cc2)c1 | 6 | -1 | 7 | -20 | -3
COc1ccc(S(=O)(=O)Nc2ccc3c(c2)C(=O)N([C@@H](C)CO)C[C@@H](C)[C@H](CN(C)C(=O)CCC(F)(F)F)OCCCC[C@@H](C)O3)cc1 | 1 | nt | nt | nt | nt
CC(C)CC#Cc1cnc2c(c1)C(=O)N([C@H](C)CO)C[C@H](C)[C@H](CN(C)Cc1cncnc1)O2 | 0 | nt | nt | nt | nt

Screening results from PubChem.
